# PubChem BioAssay
# For part of these data: Entries with a potency or affinity are not part of this list. The list shows a part of the results. Calls of active or inactive are those of the source.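 The calls were made as follows, unless noted: active = calcium signal ratio cut to more than 3 SD under the fully stimulated control mean yet still positive, in both repeats and the primary screen; inactive = the rest.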
# Columns and labels:
# [1] = system: TRPC4 beta (transient receptor potential cation channel C4), mouse; assay: TRPC4 cation channel opening, retest – cell-based, Fluo4 calcium, HEK293 TRPC4beta/mu-opioid, duplicates, 10 µM, confirmation (AID 2426;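 active = fluorescence ratio normalized to control raised more than 50% in primary screen plus both repeat runs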;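 as to activation: percent rise of integrated ratio over buffer wells lacking compound which define 0%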); settings: Fluo4 calcium fluorescence, at 10 µM; hits give high values
# [2] = system: transient receptor potential cation channel C4 beta (TRPC4), mouse; assay: TRPC4 cation channel opening, second retest – cell-based, second round, Fluo4, HEK293 TRPC4beta/mu-opioid, 1 µM, confirmation (AID 2461;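 active = primary screen active and over 50% activation in each of two duplicate runs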;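 as to activation: 0% = wells without test compound as baseline of integrated fluorescence ratio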); settings: Fluo4 calcium fluorescence, at 1 µM; hits give high values
# [3] = system: TRPC4 (transient receptor potential cation channel C4 beta), mouse; assay: potentiation of DAMGO EC20 TRPC4 response – cell-based, second round, Fluo-4, HEK293 TRPC4beta/mu-opioid, 1 µM, confirmation (AID 2554;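 active = primary screen hit whose fluorescence ratio, in both repeats, exceeds the weak agonist control mean by 3 SD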); settings: DAMGO EC20, Fluo-4 calcium flux, at 1 µM; hits give high values
# [4] = system: TRPC4 beta (transient receptor potential cation channel C4), mouse; assay: potentiation of DAMGO EC20 TRPC4 response – cell-based, Fluo-4, HEK293 TRPC4beta/mu-opioid, confirmation (AID 2555;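 active = primary screen hit whose calcium fluorescence ratio, in both repeats, exceeds the weak agonist control mean by 3 SD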); settings: DAMGO EC20, Fluo-4 calcium flux, at 10 µM; hits give high values
# [5] = molecular target: Short transient receptor potential channel 4 (Mus musculus) (UniProt Q9QUQ5); assay: blockers of DAMGO-evoked TRPC4 calcium flux – cell-based, Fluo4, HEK293 TRPC4beta/mu-opioid, confirmation (AID 2636;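 active = calcium signal cut by more than 3 SD below the full-agonist control yet still positive, in both repeats and the earlier primary screen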); settings: at 10 µM; hits give high values
# [6] = molecular target: Short transient receptor potential channel 4 (Mus musculus) (UniProt Q9QUQ5); assay: blockers of DAMGO-evoked TRPC4 calcium flux – cell-based, second round, Fluo4, HEK293 TRPC4beta/mu-opioid, 1 µM, confirmation (AID 2637); settings: at 1 µM; hits give high values
# [7] = molecular target: Short transient receptor potential channel 4 (Mus musculus) (UniProt Q9QUQ5); assay: potentiation of DAMGO-evoked TRPC4 calcium signal – cell-based, HEK293 TRPC4/mu-opioid, Fluo-4 calcium, EC20 DAMGO, dose response (AID 434941;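 active = earlier screen potentiator hit that boosts the TRPC4 ion channel at some dose, with a dose response; inactive = no potentiation, no dose response, or not a prior hit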;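 also: calcium entry triggered by an EC20 dose of DAMGO at the co-expressed mu-opioid receptor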)
# [8] = molecular target: Short transient receptor potential channel 4 (Mus musculus) (UniProt Q9QUQ5); assay: block of DAMGO-driven TRPC4 calcium entry – cell-based, HEK293 TRPC4/mu-opioid, Fluo-4 calcium, dose response (AID 434942;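 active = primary screen inhibitor hit that blocks the TRPC4 channel at some tested dose, yielding a dose curve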)
# [9] = molecular target: Short transient receptor potential channel 6 (Mus musculus) (UniProt Q61143); assay: TRPC6 blockade by TRPC4 inhibitor hits – cell-based, HEK293, membrane potential dye, duplicate, selectivity assay for TRPC4 inhibitor project, confirmation (AID 434948;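 active = active in primary screen and both duplicates, each dropping signal beyond three positive-control SD with fluorescence still positive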); settings: HEK293 TRPC6, membrane potential dye fluorescence, at 10 µM; inhibition: hits give high values, stimulated with maximal-effect acetylcholine unless noted; outcome: stimulated with maximal-effect acetylcholine unless noted
# [10] = molecular target: Short transient receptor potential channel 6 (Mus musculus) (UniProt Q61143); assay: TRPC6 opening by TRPC4 activator hits – cell-based, HEK293, membrane potential dye, duplicate, selectivity assay for TRPC4 activator project, confirmation (AID 434950;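 active = membrane potential signal rise above negative control mean plus 3 SD in both duplicates, also active in the earlier TRPC4 screen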;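 also: 0% = buffer only wells and 100% = acetylcholine maximal-effect wells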); settings: HEK293 TRPC6, membrane potential fluorescence, at 10 µM; activation: hits give high values; outcome: activation
# [11] = molecular target: Short transient receptor potential channel 6 (Mus musculus) (UniProt Q61143); assay: positive modulators of mouse TRPC6 channel – HEK293 cells, membrane potential dye, duplicate, selectivity assay for TRPC4 potentiator project, confirmation (AID 434952;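 active = compound raising the membrane signal above positive-control mean plus 3 SD in both repeats, and a primary screen hit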); settings: HEK293 TRPC6, membrane potential dye fluorescence, at 10 µM; maximal acetylcholine added after compound unless noted
# [12] = molecular target: Short transient receptor potential channel 4 (Mus musculus) (UniProt Q9QUQ5); assay: calcium flux activators in TRPC4/5HT1a cells, counter-screen for TRPC4 activator project, cell-based, second counter screen, HEK293 TRPC4/5HT1a, Fluo-4 (AID 434977;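 active = calcium signal rise above buffer-control mean plus 5 SD in both duplicates, and also a hit in the primary screen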;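 as to activation: plate controls were assay buffer for no effect and maximal serotonin response for full effect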); settings: Fluo-4 calcium flux, at 10 µM; hits give high values
# [13] = serotonin-gated TRPC4 signal block – cell-based, second counter screen, HEK293 TRPC4/5HT1a, Fluo-4, counter-screen for TRPC4 inhibitor project, confirmation (AID 434978;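 active = primary screen active whose calcium signal fell more than 3 SD beyond the full-serotonin control mean in both duplicate plates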;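 also: serotonin given first at submaximal then at maximal dose after compound preincubation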); settings: Fluo-4 calcium flux, at 10 µM; inhibition: hits give high values, serotonin added to trigger calcium flux unless noted; outcome: serotonin added to trigger calcium flux unless noted
# [14] = system: TRPC4 (mouse), co-expressed with 5HT1a in HEK293; assay: enhancement of serotonin-evoked TRPC4 response – cell-based, second counter screen, HEK293 TRPC4/5HT1a, Fluo-4, counter-screen for TRPC4 potentiator project, confirmation (AID 434979;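 active = signal rise over 3 SD above mean of control wells given weak agonist, in both repeats and first screen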); settings: Fluo-4 calcium flux, at 10 µM; outcome: serotonin added at its EC20 dose unless noted; potentiation: hits give high values, serotonin added at its EC20 dose unless noted
# [15] = nonspecific calcium rise without TRPC4 – cell-based, HEK293 mu-opioid receptor line, counter-screen for TRPC4 activator project, confirmation (AID 449723;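 active = hit in primary screen, with calcium signal over 5 SD above buffer well mean in both duplicates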;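 also: counter screen cells carry the mu-opioid receptor alone and lack TRPC4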); settings: HEK293 mu-opioid cells, Fluo-4 calcium fluorescence, at 10 µM; hits give high values
# [16] = nonspecific potentiation of DAMGO calcium response – cell-based, HEK293 mu-opioid receptor line, counter-screen for TRPC4 allosteric potentiator project, confirmation (AID 449724;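 active = calcium signal rise more than 3 SD above the low-dose agonist control mean, in both duplicate plates and the primary screen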); settings: HEK293 mu-opioid receptor cells, Fluo-4 calcium flux, at 10 µM; compound added before EC20 DAMGO stimulus unless noted
# [17] = nonspecific voltage dye response without TRPC6 – cell-based, parental HEK293, counter-screen for TRPC6 modulator project, confirmation (AID 488924;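 active = membrane potential signal moves up or down beyond 5 SD from buffer-only wells, on both duplicate plates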); settings: parental HEK293, membrane potential dye fluorescence; at 10 µM
# [18] = membrane potential response modulators in host HEK293 cells – cell-based, second counter-screen, parental HEK293, membrane potential dye, counter-screen for TRPC6 modulator project, confirmation (AID 488926;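 active = membrane potential signal drops by more than 5 SD from the mean control signal, in both duplicate plates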;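 also: plate controls were acetylcholine ECmax control wells for no effect and buffer only wells for full effect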); settings: parental HEK293, membrane potential dye fluorescence, at 10 µM, after compound, maximal acetylcholine stimulation; hits give high values
# [19] = system: Transient receptor potential cation channel subfamily C member 4 (mouse); assay: off-target membrane potential effects via mouse TRPC4 – cell-based, HEK293 TRPC4/mu-opioid, membrane potential dye, selectivity assay for TRPC6 modulator project, confirmation (AID 488927;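 active = membrane potential signal moved up or down beyond 5 SD of buffer control wells, in both duplicate plates, actives on both sides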); settings: membrane potential fluorescence, at 10 µM
# [20] = system: TRPC4 (transient receptor potential cation channel C4), mouse; assay: DAMGO-evoked mouse TRPC4 response blockade – cell-based, second screen, HEK293 TRPC4/mu-opioid, membrane potential dye, selectivity assay for TRPC6 modulator project, confirmation (AID 488928;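 active = drop in membrane potential signal beyond 5 SD of the control wells in both duplicate plates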;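 also: TRPC4 counter screen for TRPC6 hits run under conditions tuned for TRPC6 not TRPC4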); settings: membrane potential dye fluorescence, at 10 µM, stimulated with maximal-effect DAMGO; hits give high values
# [21] = molecular target: Short transient receptor potential channel 6 (Mus musculus) (UniProt Q61143); assay: blockers of TRPC6 cation channel activity – HEK293 cells, membrane potential dye, duplicate, confirmation (AID 488960;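 active = fluorescence ratio falls more than 5 SD below the full-stimulation control mean, in both duplicate runs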;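 also: integrated fluorescence ratio of peak minus minimum over baseline after agonist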); settings: ACh-evoked depolarization, at 10 µM; hits give high values
# [22] = molecular target: Short transient receptor potential channel 6 (Mus musculus) (UniProt Q61143); assay: mouse TRPC6 channel activators, confirmation, HEK293 cells, membrane potential dye, duplicate (AID 488961;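 active = ratio signal rise beyond 5 SD above unstimulated control wells' mean, seen in both duplicate runs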); settings: HEK293-TRPC6 membrane potential dye fluorescence, FDSS; at 10 µM
# Sequence of Short transient receptor potential channel 4 (Mus musculus) (Q9QUQ5 whole entry, looked up): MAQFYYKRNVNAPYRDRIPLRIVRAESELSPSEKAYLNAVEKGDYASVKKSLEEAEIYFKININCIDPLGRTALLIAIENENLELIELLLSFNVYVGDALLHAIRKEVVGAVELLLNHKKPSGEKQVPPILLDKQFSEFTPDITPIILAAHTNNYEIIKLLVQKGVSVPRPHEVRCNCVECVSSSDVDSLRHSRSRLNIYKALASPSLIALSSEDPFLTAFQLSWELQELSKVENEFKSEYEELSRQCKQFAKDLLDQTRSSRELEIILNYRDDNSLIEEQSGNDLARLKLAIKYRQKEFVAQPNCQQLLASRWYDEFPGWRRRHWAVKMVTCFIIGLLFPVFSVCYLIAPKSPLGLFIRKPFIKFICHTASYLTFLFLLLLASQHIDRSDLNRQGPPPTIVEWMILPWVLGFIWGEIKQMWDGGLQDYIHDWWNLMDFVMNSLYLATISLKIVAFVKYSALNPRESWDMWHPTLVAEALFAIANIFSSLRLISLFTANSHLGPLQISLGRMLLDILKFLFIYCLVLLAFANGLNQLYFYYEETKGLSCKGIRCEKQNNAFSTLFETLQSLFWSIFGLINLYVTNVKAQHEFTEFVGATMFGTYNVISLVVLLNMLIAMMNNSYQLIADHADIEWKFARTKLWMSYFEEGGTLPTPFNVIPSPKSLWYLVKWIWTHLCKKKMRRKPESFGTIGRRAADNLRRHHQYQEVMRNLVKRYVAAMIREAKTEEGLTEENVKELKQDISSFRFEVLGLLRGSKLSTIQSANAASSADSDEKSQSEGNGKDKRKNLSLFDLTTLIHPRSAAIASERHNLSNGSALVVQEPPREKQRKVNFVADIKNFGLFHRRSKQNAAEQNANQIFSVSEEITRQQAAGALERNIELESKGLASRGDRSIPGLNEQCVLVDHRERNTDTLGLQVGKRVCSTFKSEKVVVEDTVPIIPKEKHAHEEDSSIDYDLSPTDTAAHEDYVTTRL
# Sequence of Short transient receptor potential channel 6 (Mus musculus) (Q61143 whole entry, looked up): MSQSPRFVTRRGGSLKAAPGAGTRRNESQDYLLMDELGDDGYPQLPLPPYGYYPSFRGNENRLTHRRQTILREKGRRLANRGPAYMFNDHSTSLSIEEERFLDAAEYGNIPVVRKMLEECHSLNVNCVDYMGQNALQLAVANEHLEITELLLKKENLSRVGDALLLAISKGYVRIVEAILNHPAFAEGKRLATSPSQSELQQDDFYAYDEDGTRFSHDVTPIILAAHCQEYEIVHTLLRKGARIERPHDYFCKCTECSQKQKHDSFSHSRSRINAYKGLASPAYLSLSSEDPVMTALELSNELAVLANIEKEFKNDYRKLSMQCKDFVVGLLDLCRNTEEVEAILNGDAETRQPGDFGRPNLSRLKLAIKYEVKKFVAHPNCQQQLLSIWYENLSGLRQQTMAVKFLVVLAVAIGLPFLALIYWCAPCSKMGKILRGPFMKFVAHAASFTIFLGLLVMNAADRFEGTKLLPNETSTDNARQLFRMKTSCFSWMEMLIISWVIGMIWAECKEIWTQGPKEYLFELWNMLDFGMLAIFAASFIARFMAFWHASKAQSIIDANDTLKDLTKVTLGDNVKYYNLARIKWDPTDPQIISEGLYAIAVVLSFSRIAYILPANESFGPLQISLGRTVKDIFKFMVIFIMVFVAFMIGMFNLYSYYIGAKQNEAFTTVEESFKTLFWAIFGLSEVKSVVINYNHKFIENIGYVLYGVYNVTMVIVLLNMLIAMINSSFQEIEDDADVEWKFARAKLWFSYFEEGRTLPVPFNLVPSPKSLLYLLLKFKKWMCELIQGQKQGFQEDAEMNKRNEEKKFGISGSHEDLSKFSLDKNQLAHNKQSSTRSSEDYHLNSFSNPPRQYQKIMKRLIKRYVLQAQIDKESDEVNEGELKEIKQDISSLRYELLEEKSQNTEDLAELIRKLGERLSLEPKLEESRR
compound,measurement,setting,value
CCOC(=O)C1(c2ccccc2)CCN(CCC(=O)Nc2ccccc2OC)CC1,activation,[1],70% (active)
same,outcome,[2],inactive
same,outcome,[3],inactive
same,outcome,[4],inactive
same,outcome,[5],inactive
same,outcome,[6],inactive
same,outcome,[7],inactive
same,outcome,[8],inactive
same,outcome,[9],inactive [setting not given]
same,activation,[10],62% (active)
same,outcome,[11],inactive [setting not given]
same,outcome,[12],inactive
same,outcome,[13],inactive [setting not given]
same,outcome,[14],inactive [setting not given]
same,outcome,[15],inactive
same,outcome,[16],inactive [setting not given]
Cc1ccc(-n2cc(CNC(C)Cc3cnccn3)c(-c3cccc(C)c3)n2)cc1 (configuration not stated),activation,[1],146% (active)
same,outcome,[2],inactive
same,outcome,[3],inactive
same,outcome,[4],inactive
same,outcome,[5],inactive
same,outcome,[6],inactive
same,outcome,[7],inactive
same,outcome,[8],inactive
same,outcome,[9],inactive
same,activation,[10],42.5% (active)
same,outcome,[11],inactive
same,outcome,[12],inactive
same,outcome,[13],inactive
same,outcome,[14],inactive
same,outcome,[15],inactive
same,outcome,[16],inactive
CC1=CC(=Cc2sc3ccccc3[n+]2C)C=C(C)O1,outcome,[17],inactive
same,inhibition,[18],131% (active)
same,outcome,[19],inactive
same,outcome,[20],inactive
same,inhibition,[21],73% (active)
same,outcome,[22],inactive
COc1ccc2c(c1O)[C@]13CCN(C)[C@H](C2)[C@@H]1CCC(=O)C3,activation,[1],82% (active)
same,activation,[2],99% (active)
same,outcome,[3],inactive
same,outcome,[4],inactive
same,outcome,[5],inactive
same,outcome,[6],inactive
same,outcome,[7],inactive
same,outcome,[8],inactive
same,outcome,[9],inactive [setting not given]
same,activation,[10],29.5% (active)
same,outcome,[11],inactive [setting not given]
same,outcome,[12],inactive
same,outcome,[13],inactive [setting not given]
same,outcome,[14],inactive [setting not given]
same,outcome,[15],inactive
same,outcome,[16],inactive [setting not given]
COc1ccc(CNCCc2c[nH]c3ccccc23)c(OC)c1C,activation,[1],151% (active)
same,outcome,[2],inactive
same,outcome,[3],inactive
same,outcome,[4],inactive
same,outcome,[5],inactive
same,outcome,[6],inactive
same,outcome,[7],inactive
same,outcome,[8],inactive
same,outcome,[9],inactive
same,activation,[10],63.5% (active)
same,outcome,[11],inactive
same,activation,[12],13.6% (active)
same,outcome,[13],inactive
same,outcome,[14],inactive
same,outcome,[15],inactive
same,outcome,[16],inactive
COc1ccc(CNCCc2c[nH]c3ccccc23)cc1OC,activation,[1],110% (active)
same,outcome,[2],inactive
same,outcome,[3],inactive
same,outcome,[4],inactive
same,outcome,[5],inactive
same,outcome,[6],inactive
same,outcome,[7],inactive
same,outcome,[8],inactive
same,outcome,[9],inactive
same,activation,[10],28% (active)
same,outcome,[11],inactive
same,outcome,[12],inactive
same,outcome,[13],inactive
same,outcome,[14],inactive
same,outcome,[15],inactive
same,outcome,[16],inactive
CCOC(=O)C1(CCc2ccccc2)CCN(Cc2csc(C(C)=O)c2)CC1,outcome,[1],inactive
same,outcome,[2],inactive
same,outcome,[3],inactive
same,outcome,[4],inactive
same,outcome,[5],inactive
same,outcome,[6],inactive
same,outcome,[7],inactive
same,outcome,[8],inactive
same,outcome,[9],inactive
same,activation,[10],57.5% (active)
same,outcome,[11],inactive
same,outcome,[12],inactive
same,outcome,[13],inactive
same,outcome,[14],inactive
same,outcome,[15],inactive
same,outcome,[16],inactive
